According to PubChem BioAssay (NCATS):
Inconclusive results are not listed. The source made the active and inactive calls. Calls follow the shape of the dose curve; as a rule, active = well fitted curve in the direction sought with a large enough effect; inconclusive = small, poorly fitted or top-dose-only effect, or another doubt; inactive = no such curve, though single readings can be large; an effect the other way counts as inactive or inconclusive.

Legend:
[1] = qHTS of pediatric cancer cell lines to identify multiple opportunities for drug repurposing: Primary screen for OHS-50 cells (AID 1347103); also: nearly all actives have a fitted effect of over 40% in size; also: potency is read from the fitted curve at half-maximal effect
Summary of the method: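 Cells (500-1,000/well) rested 5 h, then received compounds for 48 h; metabolically active cells were measured by CellTiter-Glo luminescence. Final concentrations spanned up to 46 µM (MIPE, 11-point) or 0.59 nM-46 µM (NPC, 8-point) in primary screens, 11-point in follow-ups.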

[2] = qHTS of pediatric cancer cell lines to identify multiple opportunities for drug repurposing: Primary screen for RD cells (AID 1347104); also: potency is read from the fitted curve at half-maximal effect; nearly all actives have a fitted effect of over 55% in size
Summary of the method: (§1)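 Readout: CellTiter-Glo luminescence, 48 h treatment. Controls DMSO (neutral) and bortezomib 2.3 µM final (positive). Potency and efficacy taken from primary-screen concentration-response curves.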

[3] = qHTS of pediatric cancer cell lines to identify multiple opportunities for drug repurposing: Primary screen for Rh41 cells (AID 1347108); also: nearly all actives have a fitted effect of over 70% in size; also: potency is read from the fitted curve at half-maximal effect;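 as to activity change, negative = cytotoxic: luminescence drop marks cytotoxic hits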
Summary of the method: as §1

[4] = qHTS of pediatric cancer cell lines to identify multiple opportunities for drug repurposing: Primary screen for control Hh wild type fibroblast cells (AID 1347106); also: nearly all actives have a fitted effect of over 55% in size; also: potency is read from the fitted curve at half-maximal effect;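 as to activity change, negative = cytotoxic: a drop in luminescence marks cytotoxicity and a rise apparent proliferation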
Summary of the method: (§2)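 Viability after 48 h compound treatment at 37C, 500-1,000 cells/well, read as ATP luminescence with CellTiter-Glo. Primary screens used 11-point (MIPE, 0.78 nM-46 µM) or 8-point (NPC, 0.59 nM-46 µM) final concentrations; follow-up screens used 11-point dilutions.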

[5] = qHTS of pediatric cancer cell lines to identify multiple opportunities for drug repurposing: Primary screen for Rh30 cells (AID 1347107); also: nearly all actives have a fitted effect of over 75% in size; also: potency is read from the fitted curve at half-maximal effect
Summary of the method: as §2

[6] = qHTS of pediatric cancer cell lines to identify multiple opportunities for drug repurposing: Confirmatory screen for BT-12 cells (AID 1347112); also: nearly all actives have a fitted effect of over 55% in size; also: potency is read from the fitted curve at half-maximal effect
Summary of the method: as §2

[7] = qHTS of pediatric cancer cell lines to identify multiple opportunities for drug repurposing: Confirmatory screen for DAOY cells (AID 1347114); also: nearly all actives have a fitted effect of over 65% in size; also: potency is read from the fitted curve at half-maximal effect
Summary of the method: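 Viability measured as metabolically active cells via CellTiter-Glo luminescence following 48 hours of compound exposure, 11-point dilutions in confirmatory testing. 500-1,000 cells/well plated 5 hours before dosing; controls were DMSO and 2.3 µM bortezomib.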

[8] = qHTS of pediatric cancer cell lines to identify multiple opportunities for drug repurposing: Confirmatory screen for BT-37 cells (AID 1347117); settings: BT-37 pediatric cancer cells, viability; activity change, negative = cytotoxic: at 45.9 µM (top of the series); also: potency is read from the fitted curve at half-maximal effect; nearly all actives have a fitted effect of over 55% in size
Summary of the method: as §2

[9] = qHTS of pediatric cancer cell lines to identify multiple opportunities for drug repurposing: Confirmatory screen for TC32 cells (AID 1347118); also: potency is read from the fitted curve at half-maximal effect; nearly all actives have a fitted effect of over 65% in size
Summary of the method: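 Measured quantity: luminescence from CellTiter-Glo, reflecting metabolically active TC32 cells following 48 h of compound. Curves came straight from multi-point titrations, with 8 or 11 points in primary and 11 in confirmatory screening.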

[10] = qHTS of pediatric cancer cell lines to identify multiple opportunities for drug repurposing: Confirmatory screen for MG 63 (6-TG R) cells (AID 1347119); also: nearly all actives have a fitted effect of over 55% in size; also: potency is read from the fitted curve at half-maximal effect
Summary of the method: as §2

[11] = qHTS of pediatric cancer cell lines to identify multiple opportunities for drug repurposing: Confirmatory screen for control Hh wild type fibroblast cells (AID 1347121); also: nearly all actives have a fitted effect of over 70% in size
Summary of the method: as §2

[12] = qHTS of pediatric cancer cell lines to identify multiple opportunities for drug repurposing: Confirmatory screen for U-2 OS cells (AID 1347122); also: nearly all actives have a fitted effect of over 65% in size; also: potency is read from the fitted curve at half-maximal effect
Summary of the method: as §2

[13] = qHTS of pediatric cancer cell lines to identify multiple opportunities for drug repurposing: Confirmatory screen for A673 cells (AID 1347110); also: potency is read from the fitted curve at half-maximal effect; nearly all actives have a fitted effect of over 65% in size
Summary of the method: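 qHTS titration format: primary MIPE 0.78 nM-46 µM (11 pts), NPC 0.59 nM-46 µM; confirmation 11 pts. 48 h, CTG luminescence.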

[14] = qHTS of pediatric cancer cell lines to identify multiple opportunities for drug repurposing: Confirmatory screen for SK-N-MC cells (AID 1347111);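 also: potency is read from the fitted curve at half-maximal effect; cells exposed to compound for 48 h before the readout; nearly all actives have a fitted effect of over 70% in size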
Summary of the method: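 SK-N-MC cells at 500-1,000 cells/well in growth media were pre-incubated 5 h, then exposed to compounds at 11-point dilutions for 48 h at 37 degrees C, 5% CO2. Viability was read as CellTiter-Glo luminescence.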

[15] = qHTS of pediatric cancer cell lines to identify multiple opportunities for drug repurposing: Confirmatory screen for LAN-5 cells (AID 1347113)
Summary of the method: as §2

[16] = qHTS of pediatric cancer cell lines to identify multiple opportunities for drug repurposing: Confirmatory screen for NB-EBc1 cells (AID 1347115); also: nearly all actives have a fitted effect of over 45% in size
Summary of the method: as §2

[17] = qHTS of pediatric cancer cell lines to identify multiple opportunities for drug repurposing: Primary screen for MG 63 (6-TG R) cells (AID 1347105); also: nearly all actives have a fitted effect of over 50% in size; also: potency is read from the fitted curve at half-maximal effect
Summary of the method: as §1

Measured: Potency

C[C@H](NC(=O)C(C#N)=Cc1cccc(Br)n1)c1ccccc1
active: [1] 19.3 µM | [2] 33.2 µM | [3] 23.5 µM

COc1cc2c(cc1O)CCC1C2CC[C@@]2(C)C1CC[C@@H]2O (stereo not given in full)
active: [1] 7.69 µM
inactive: [4]

C=CC[C@@H]1C=C(C)C[C@H](C)C[C@H](OC)[C@H]2O[C@@](O)(C(=O)C(=O)N3CCCC[C@H]3C(=O)O[C@H](C(C)=C[C@@H]3CC[C@H](O)[C@H](OC)C3)[C@@H](C)[C@@H](O)CC1=O)[C@@H](C)C[C@@H]2OC
active: [1] 6.11 µM
inactive: [5]

CN1CCCN(C(=O)c2cccc(-c3ccc(C=C4C(=O)Nc5ccc(Cl)cc54)o3)c2)CC1
inactive: [4]
active: [1] 13.7 µM | [2] 33.2 µM | [5] 18.7 µM | [3] 18.7 µM

Cc1ncc(-c2ccnc(Nc3ccc(S(C)(=O)=O)cc3)n2)n1C(C)C
active: [1] 3.85 µM | [2] 6.62 µM | [3] 5.9 µM | [6] 3.29 µM | [7] 13.1 µM | [8] 3.29 µM | [9] 4.65 µM | [12] 3.29 µM
inactive: [4] | [5] | [10] | [11]

Oc1ccc(-c2ccc(-c3cc(Nc4cccc(CNC5CC5)c4)n[nH]3)cc2)c(O)c1
active: [1] 1.09 µM | [2] 10.5 µM | [3] 14.8 µM | [13] 2.33 µM | [14] 0.827 µM | [6] 8.27 µM | [15] 2.33 µM | [7] 6.57 µM | [8] 6.57 µM | [9] 2.33 µM
inactive: [4] | [10] | [11]

CN(CC(=O)N(Cc1ccc(C2CCCCC2)cc1)c1ccc(C(=O)O)c(O)c1)S(=O)(=O)c1c(F)c(F)c(F)c(F)c1F
inactive: [4] | [6] | [16] | [11]
active: [1] 21.7 µM | [3] 23.5 µM | [13] 13.1 µM | [8] 26.1 µM | [9] 26.1 µM | [10] 20.8 µM

C[C@]12CC[C@@H]3c4ccc(O)cc4CC[C@H]3[C@H]1CC[C@H]2O
active: [1] 24.3 µM | [2] 10.5 µM
inactive: [4]

O=c1c(O)c(-c2ccc(O)c(O)c2)oc2cc(O)ccc12
active: [1] 21.7 µM
inactive: [17]

Cc1coc2c1C(=O)C(=O)c1c-2ccc2c(C)cccc12
inactive: [1] | [17] | [4] | [5] | [3]

CC(C)(N)c1ccc(-c2nc3ccccc3nc2-c2ccccc2)cc1
inactive: [7] | [16] | [12]
active: [1] 7.69 µM | [2] 16.6 µM | [17] 23.5 µM | [3] 10.5 µM | [13] 2.93 µM | [14] 0.465 µM | [6] 0.928 µM | [15] 0.465 µM | [8] 18.5 µM | [9] 1.47 µM

COc1cc(CCc2cc(NC(=O)c3ccc(N4C[C@@H](C)N[C@@H](C)C4)cc3)n[nH]2)cc(OC)c1
active: [1] 5.44 µM | [2] 16.6 µM | [4] 33.2 µM | [5] 18.7 µM | [3] 5.9 µM
